From PubChem BioAssay (NCATS)
Inconclusive results are not listed. Values without a mark were called inactive. Calls come from the whole dose curve; as a rule, active = well fitted inhibition curve with a large enough effect; inconclusive = small, poorly fitted or top-dose-only effect; inactive = no such curve, though single readings can be large or run the other way. Square brackets hold non-standard residues; d marks the D form. Peptide text beside a SMILES is read from it. * marks the point of attachment. ξ: configuration not given here. ξPhe(βξ-Me) = CC(c1ccccc1)C(N)C(=O)O; AMC = Cc1cc(=O)oc2cc(N*)ccc12; Cbz = O=C(OCc1ccccc1)*; GABA = NCCCC(=O)O

Molecular target: Retinaldehyde dehydrogenase 3 (Homo sapiens) (UniProt P47895)
Assay: qHTS for Inhibitors of the Aldehyde Dehydrogenase Family (ALDH1A3) Primary screen (AID 2061315);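 note: plate controls were DMSO vehicle for no effect and reference inhibitor for full effect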
Conditions: ALDH inhibition qHTS; series mostly up to 56 µM; activity change, negative = inhibition: at the top concentration

| Structure (SMILES) | activity change, negative = inhibition |
| --- | --- |
| C/C(=C\CC[C@@H](C)[C@H]1CC(O)[C@@]2(C)C3CC[C@H]4C(C)(C)[C@@H](OC5OCC(O)C(O)C5OC5OC(CO)C(O)C(O)C5O)CC[C@@]45C[C@@]35CC(O)[C@]12C)C(=O)O (stereo not given in full) | 7.81% [at 16.9 µM] |
| C/C(=C\CCC(C(=O)O)C1CCC2(C)C3=C(CCC12C)C1(C)CCC(=O)C(C)(C)C1CC3)C(=O)O (stereo not given) | 0.677% [at 28 µM] |
| C[C@@H](O)[C@H](N)C(=O)N1CCC[C@H]1C(=O)N1CCC[C@H]1C(=O)N[C@H](C(N)=O)[C@@H](C)O (H-TPPT-NH2) | -29.1% [at 11.2 µM] |
| CNC(=O)c1ccccc1Sc1ccc2c(/C=C/c3ccccn3)n[nH]c2c1 | -8.03% |
| CC(C)CC1(C(=O)OCc2ccc(O[C@@H]3O[C@H](CO)[C@@H](O)[C@H](O)[C@H]3O)cc2)CC(=O)OC(C(=O)O)CC(=O)OCC2OC(O1)C(OC(=O)/C=C/c1ccc(O)cc1)C(O)C2O (stereo not given in full) | 1.11% [at 16.9 µM] |
| CC(C#N)C(C)O[C@@H]1O[C@H](CO)[C@@H](O)[C@H](O)[C@H]1O (stereo not given in full) | 12.6% |
| COCC(c1ccc(C(F)(F)F)cc1)N1CCN(C2(C)CCN(C(=O)c3c(C)ncnc3C)CC2)CC1C (stereo not given) | -6.68% |
| COC(=O)C1=CO[C@@H](O[C@@H]2O[C@H](CO)[C@@H](O)[C@H](O)[C@H]2O)[C@H]2[C@@H]1C=C[C@@]21C=C([C@H](C)O)C(=O)O1 | 3.31% [at 28 µM] |
| Cc1cc2c(c(=O)o1)C=C1CC[C@H]([C@H](C)Cn3cnc(=N)c4[nH]cnc43)C[C@@H]1O2 | -19.1% |
| CC(C)=C[C@@H]1[C@H](CO[C@@H]2O[C@H](CO)[C@@H](O)[C@H](O)[C@H]2O)C1(C)C | -4.67% |
| C=C1C[C@@]23CCC4[C@@](C)(CCC[C@@]4(C)C(=O)OC)C2CC[C@@H]1C3 (stereo not given in full) | -0.974% |
| COc1cccc2c1CCC[C@H]2CN(C)CCc1ccc2ccoc2c1 | -0.263% |
| C=CC(C)(O)CC/C=C(/C)C(=O)OC1C(OC2OCC(OC3OC(CO)C(O)C(O)C3O)C(OC3OCC(O)C(OC4OC(C)C(O)C(O)C4O)C3O)C2O)COC(OC(=O)C23CCC(C)(C)CC2C2=CCC4C5(C)CCC(OC6OC(CO)C(OC7OC(CO)C(O)C(OC8OCC(O)C(O)C8O)C7O)C(O)C6O)C(C)(C)C5CCC4(C)C2(C)CC3O)C1O (stereo not given) | 8.04% [at 11.2 µM] |
| C=C1C2(C)CC3C4(C)OC(C5OC56C4=CC(=O)OC6(C)C)C3(C)C13C(=O)OC(C)C3(O)C2=O (stereo not given) | 13.4% [at 28 µM] |
| CCOC(=O)c1c(C)nn(-c2cccc([N+](=O)[O-])c2)c1C | -3.59% |
| C[C@@H]1O[C@@H](OC[C@H]2O[C@@H](Oc3cc(O)cc4c3C(=O)C(O)(Cc3ccc(O)cc3)O4)[C@H](O)[C@@H](O)[C@@H]2O)[C@H](O)[C@H](O)[C@H]1O (stereo not given in full) | 0.611% [at 16.9 µM] |
| C=C1CCC2(OC1)OC1CC3C4CC=C5CC(O)CC(O[C@@H]6OC[C@@H](O)[C@H](O)[C@H]6O)C5(C)C4CCC3(C)C1(O)C2C (stereo not given in full) | 2.52% [at 16.9 µM] |
| C[C@@H]1O[C@@H](O[C@@H]2[C@@H](O)[C@H](O[C@@H]3[C@@H](O)[C@@H](O)[C@H](O[C@H]4[C@H](OC(=O)[C@]56CCC(C)(C)C[C@H]5C5=CCC7[C@@]8(C)C[C@H](O)[C@H](O[C@@H]9O[C@@H](C)[C@H](O)[C@@H](O)[C@H]9O)[C@@](C)(CO)C8CC[C@@]7(C)[C@]5(C)C[C@H]6O)O[C@H](C)[C@H](O)[C@@H]4O)O[C@H]3C)OC[C@H]2O)[C@H](O)[C@H](O)[C@H]1O (stereo not given in full) | 5.2% [at 11.2 µM] |
| CC1=CC(=O)CC(C)(C)C1CCC(C)O[C@@H]1O[C@H](CO[C@@H]2OC[C@@H](O)[C@H](O)[C@H]2O)[C@@H](O)[C@H](O)[C@H]1O (stereo not given in full) | 6.91% [at 28 µM] |
| CC(=O)OC1C(=O)C2C3OCC4=C3[C@@](C)(CC[C@@H]4O)CC[C@]2(C)[C@H]1C(C)C (stereo not given in full) | 6.29% |

| Structure (SMILES) | activity change, negative = inhibition |
| --- | --- |
| Cn1ccc(NC(=O)c2cc(Oc3ccc(C(=O)N4CCC4)c(F)c3)c3c(c2)OC(C)(C)C3)n1 | -21.3% |
| CC1CC[C@]2(C(=O)O)CC[C@]3(C(=O)O)C(=CCC4[C@@]5(C)CC[C@H](OC6OC(C)C(O)C(OC7OC(CO)C(O)C(O)C7O)C6O)C(C)(C)C5CC[C@]43C)C2C1C (stereo not given in full) | 9.03% [at 16.9 µM] |
| C/C=C1/[C@H](O[C@@H]2O[C@H](CO)[C@@H](O)[C@H](O)[C@H]2O)OC=C(C(=O)OC)[C@H]1CC(=O)OCCc1ccc(O)c(O)c1 | -28.1% [at 28 µM] |
| COC(=O)C1=CO[C@@H](O[C@@H]2O[C@H](CO)[C@@H](O)[C@H](O)[C@H]2O)[C@@H]2[C@@H](C(=O)O)CC[C@H]12 | -13.9% [at 28 µM] |
| CC(C)CC1NC(=O)C(C(C)c2ccccc2)NC(=O)C(C(C)C)NC(=O)C(C)NC(=O)CCCNC(=O)C(Cc2c[nH]c3ccccc23)NC(=O)C(C)NC1=O (stereo not drawn) (cyclo([GABA]AV[ξPhe(βξ-Me)]LAW); configuration not given here) | 14.4% [at 16.9 µM] |
| C=C1C(=O)O[C@@H]2C=C(COC(C)=O)CC/C=C(\CO)CC[C@@H]12 | 18.8% |
| C[C@@H]1CCO[C@H]2Cn3cc(C(=O)NCc4ccc(F)cc4F)c(=O)c(O)c3C(=O)N12 | 5.95% |
| CC(C)(C)NCc1cc(Nc2ccnc3cc(Cl)ccc23)c2c(c1O)CCCC2 | -4.88% [at 0.464 µM] |
| CC(C)=CCCC1(C)Oc2cc3c(c4c2C2C(O4)C(C)(O)CCC21)CN(C(CCC(=O)O)C(=O)O)C3=O (stereo not given) | 6.64% [at 28 µM] |
| COC(=O)C1C(c2ccc(O)cc2)C(C(=O)O)C1c1ccc(O)cc1 (stereo not given) | -29.1% |
| O=C(c1ccc(OC(F)F)c(C#Cc2ccccn2)c1)N1Cc2cccnc2C1 | -11.2% |
| C[C@@H](c1nc(-c2ccc(C#N)cc2)cs1)[C@](O)(Cn1cncn1)c1cc(F)ccc1F | 1.47% |
| C=C(C(=O)O)C1CC2=C(C)CCCC2(C)C[C@@H]1O (stereo not given in full) | -4.98% |
| Cc1cc(=O)oc2cc(NC(=O)[C@H](CCC(=O)O)NC(=O)[C@H](CC(C)C)NC(=O)[C@H](CC(C)C)NC(=O)OCc3ccccc3)ccc12 (Cbz-Leu-Leu-Glu-{AMC}) | 7.83% |
| CCCC(CCC)C(=O)NCc1ccc2c(cnn2-c2ccccc2OC)c1 | -12.2% |
| CCCCCOC(=O)Nc1nc(=O)n(C2O[C@H](C)[C@@H](O)[C@H]2O)cc1F (stereo not given in full) | -10.5% |
| CC1CCCC(O)CC(=O)c2c(O)cc(O)cc2CC(=O)O1 (stereo not given) | -11.1% |
| CC1OC(OC2C(CO)OC(OCC3OC(OC(=O)C45CCC(C)(C)CC4C4=CCC6C7(C)CCC(OC8OC(CO)C(O)C(OC9OC(CO)C(O)C(O)C9O)C8O)C(C)(C)C7CCC6(C)C4(C)CC5)C(O)C(O)C3O)C(O)C2O)C(O)C(O)C1OC1OC(CO)C(O)C(O)C1O (stereo not given) | 7.19% [at 11.2 µM] |
| CC(=O)OC(C)(C)/C=C/C(=O)[C@](C)(O)C1[C@H](O)C[C@@]2(C)[C@@H]3CC=C4[C@@H](C[C@H](O[C@@H]5O[C@H](CO)[C@@H](O)[C@H](O)[C@H]5O)C(=O)C4(C)C)[C@]3(C)C(=O)C[C@]12C (stereo not given in full) | -11.9% [at 16.9 µM] |
| C/C=C(/C)C(=O)OC1CC(C)(C)CC2C3=CCC4C5(C)CCC(O[C@@H]6O[C@H](C(=O)O)[C@@H](O)[C@H](O)[C@H]6O[C@@H]6O[C@H](CO)[C@H](O)[C@H](O[C@@H]7OC[C@H](O)[C@H](O)[C@H]7O[C@@H]7O[C@H](CO)[C@@H](O)[C@H](O)[C@H]7O)[C@H]6O)C(C)(C)C5CCC4(C)C3(C)C(O)C(O)C12CO (stereo not given in full) | -6.72% [at 11.2 µM] |
